About 83,000 compounds went through this panel and 20% of them were active in at least one assay; those are over-represented in the sample as a whole.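 Results are percent growth after 48 hours of single-concentration exposure. 100 means growth as in untreated cells, lower positive values show inhibition; negative values down to -100 show cell death.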 A number with no mark means an inactive call. Activity calls are given as the source filed them. The calls were made as follows: active = growth percent below 10; inactive = the rest.

Common to all, as to test: NCI-60 one-dose screen, 48 h (100 = growth as untreated, 0 = no growth, -100 = all killed)
One assay relates to SK-MEL-2 melanoma. As to conditions: 10 µM unless noted.
In the next assay the test system is EKVX NSCLC. As to conditions: 10 µM unless noted.
A further assay concerns SN12C renal. To be noted: 10 µM unless noted.
A further assay deals with UO-31 renal. To be noted: 10 µM unless noted.
In a further assay the test system is ACHN renal. As to conditions: 10 µM unless noted.
In the next assay the test system is CAKI-1 renal. To be noted: 10 µM unless noted.
In a further assay the test system is A498 renal. As to conditions: 10 µM unless noted.
The subject of a further assay is CCRF-CEM leukemia. To be noted: 10 µM unless noted.
The subject of the next assay is MOLT-4 leukemia. As to conditions: 10 µM unless noted.
In a further assay the test system is SR leukemia. As to conditions: 10 µM unless noted.
The next assay relates to RPMI-8226 leukemia. As to conditions: 10 µM unless noted.
Another assay relates to OVCAR-8 ovarian. To be noted: 10 µM unless noted.
The subject of the next assay is OVCAR-5 ovarian. As to conditions: 10 µM unless noted.
The subject of another assay is OVCAR-4 ovarian. To be noted: 10 µM unless noted.
The next assay has as its system SK-OV-3 ovarian. As to conditions: 10 µM unless noted.
A further assay relates to IGROV1 ovarian. As to conditions: 10 µM unless noted.
The subject of another assay is OVCAR-3 ovarian. To be noted: 10 µM unless noted.
The subject of a further assay is NCI/ADR-RES ovarian. To be noted: 10 µM unless noted.
A further assay relates to HS 578T breast. To be noted: 10 µM.
The test system of the next assay is TK-10 renal. As to conditions: 10 µM unless noted.

On to `Cc1[nH]nc2ccc3nc(-c4ccc5[nH]ncc5c4)c4c(c3c12)CCCC4`, for which the growth in the assay on SK-MEL-2 melanoma was -15.5% (active); in the assay on EKVX NSCLC, 20.2%; in the assay with SN12C renal, 23.2%; in the assay on UO-31 renal it was 12.8%; with ACHN renal, 6.93% (active); in the assay with CAKI-1 renal, 12.5%. Moreover, the growth was -10.8% (active) in the assay on A498 renal; 16.8% with CCRF-CEM leukemia; 3.85% (active) in the assay with MOLT-4 leukemia; 1.09% (active) with SR leukemia; 13% in the assay with RPMI-8226 leukemia; 28.2% with OVCAR-8 ovarian. Also, the growth in the assay with OVCAR-5 ovarian was 46.6%; with OVCAR-4 ovarian, 38.4%; in the assay on SK-OV-3 ovarian it was -19.6% (active); with IGROV1 ovarian it was 11.9%; with OVCAR-3 ovarian, 32.8%; with NCI/ADR-RES ovarian, 40%.

Take `O=C(OCc1ccc2c(Br)cc(Br)c(O)c2n1)c1cc2ccccc2[nH]1`: the growth in the assay on SK-MEL-2 melanoma was -20.6% (active); in the assay on EKVX NSCLC it was -65.5% (active); in the assay with SN12C renal, -79.2% (active); in the assay with UO-31 renal, -100% (active); in the assay with ACHN renal it was -100% (active); in the assay on CAKI-1 renal it was -97.6% (active). Further, the growth was -1.86% (active) with A498 renal; 2.81% (active) in the assay on CCRF-CEM leukemia; -8.64% (active) with MOLT-4 leukemia; 3.2% (active) in the assay with SR leukemia; -25.2% (active) in the assay with RPMI-8226 leukemia; -23.7% (active) in the assay with OVCAR-8 ovarian. In addition, the growth with OVCAR-5 ovarian was -85.4% (active); in the assay with OVCAR-4 ovarian, -21.2% (active); in the assay on SK-OV-3 ovarian, 68.8%; in the assay on IGROV1 ovarian it was -91.5% (active); in the assay with OVCAR-3 ovarian it was -80.8% (active); with HS 578T breast, -4.51% (active). The growth in the assay on NCI/ADR-RES ovarian is -55.2% (active).

Consider `CN(C)c1ccc(/C=C(\C#N)c2nc3ccccc3n2C)cc1`, for which the growth with SK-MEL-2 melanoma is 46.6%; in the assay on EKVX NSCLC, 28.3%; in the assay on SN12C renal, 54%; in the assay on UO-31 renal it was 46.2%; with TK-10 renal, 37.7%; in the assay with CAKI-1 renal, 13.7%. Moreover, the growth was 31.2% in the assay on CCRF-CEM leukemia; 29.5% in the assay on MOLT-4 leukemia; 29.2% with SR leukemia; 15.8% in the assay with RPMI-8226 leukemia; 40.3% in the assay on OVCAR-8 ovarian; 64.3% in the assay with OVCAR-5 ovarian. Moreover, the growth is 55.2% in the assay with OVCAR-4 ovarian; 34.8% with SK-OV-3 ovarian; 32.3% in the assay with IGROV1 ovarian; -8.87% (active) with OVCAR-3 ovarian; 27.6% in the assay on NCI/ADR-RES ovarian.

Regarding `C=CCn1c(C)nc2cc(Nc3nc(Nc4ccc5nc(C)n(CC=C)c5c4)nc4ccccc34)ccc21`, the growth in the assay on SK-MEL-2 melanoma was 121%; with EKVX NSCLC, 97.1%; in the assay with SN12C renal, 96.5%; in the assay with UO-31 renal, 89.3%; in the assay with ACHN renal, 104%; with CAKI-1 renal it was 101%. The growth with A498 renal was 125%; in the assay with CCRF-CEM leukemia it was 94.8%; with MOLT-4 leukemia, 101%; in the assay with SR leukemia, 106%; with RPMI-8226 leukemia, 98.8%; in the assay on OVCAR-8 ovarian, 98.9%. Besides, the growth with OVCAR-5 ovarian was 107%; in the assay on OVCAR-4 ovarian, 99.5%; in the assay on SK-OV-3 ovarian, 104%; with IGROV1 ovarian, 102%; with OVCAR-3 ovarian it was 108%; with HS 578T breast, 100%. The growth with NCI/ADR-RES ovarian was 101%.

Regarding `O=C(O)c1cn(-c2ccccc2)nc1-c1ccc(O)cc1`, the growth is 103% in the assay on SK-MEL-2 melanoma; 95.7% in the assay with EKVX NSCLC; 98.9% in the assay with SN12C renal; 89.4% in the assay on UO-31 renal; 106% in the assay with TK-10 renal; 74.3% in the assay with A498 renal. For the same compound, the growth is 94% in the assay on CCRF-CEM leukemia; 104% in the assay on MOLT-4 leukemia; 93.3% with SR leukemia; 96.7% in the assay on RPMI-8226 leukemia; 90.8% with OVCAR-8 ovarian; 101% in the assay on OVCAR-5 ovarian. In addition, the growth in the assay on OVCAR-4 ovarian was 92.2%; with SK-OV-3 ovarian, 92.4%; in the assay on IGROV1 ovarian, 111%; in the assay on HS 578T breast, 94.2%; in the assay on NCI/ADR-RES ovarian, 101%.

With `O=C(CSc1ccc(Cl)cc1)Nc1ccc(-c2nc3ccccc3s2)c(Cl)c1`, the growth in the assay on SK-MEL-2 melanoma was 92.9%; in the assay with EKVX NSCLC, 59.6%; in the assay on SN12C renal, 46.5%; in the assay on UO-31 renal, 38.2%; with ACHN renal, 54.1%; in the assay on CAKI-1 renal it was 53.5%. For the same compound, the growth with A498 renal is 32.1%; with CCRF-CEM leukemia, 41.6%; with MOLT-4 leukemia, 68.3%; with RPMI-8226 leukemia, 38.5%; with OVCAR-8 ovarian it was 50.8%; in the assay on OVCAR-5 ovarian it was 99.1%. Besides, the growth is 57.6% in the assay with OVCAR-4 ovarian; 94.7% with SK-OV-3 ovarian; 69.4% in the assay on IGROV1 ovarian; -10.9% (active) in the assay with OVCAR-3 ovarian; 79.1% in the assay on HS 578T breast; 62% in the assay on NCI/ADR-RES ovarian.

In the case of `COc1cc(CN2CCO[C@H](COc3cccc(F)c3)C2)ccc1Cl`, the growth was 31% in the assay with SK-MEL-2 melanoma; 46.3% in the assay on EKVX NSCLC; 29.3% in the assay with SN12C renal; 45.6% in the assay on UO-31 renal; 53.9% with ACHN renal; 41.3% with CAKI-1 renal. The growth was 30.6% in the assay on A498 renal; 42.8% in the assay on CCRF-CEM leukemia; 52.8% with MOLT-4 leukemia; 50.8% in the assay with SR leukemia; 30.4% in the assay on RPMI-8226 leukemia; 22.2% in the assay with OVCAR-8 ovarian. Besides, the growth with OVCAR-5 ovarian was 47.8%; in the assay with OVCAR-4 ovarian, 9.51% (active); in the assay with SK-OV-3 ovarian, 34.5%; with IGROV1 ovarian it was 67.3%; in the assay with OVCAR-3 ovarian it was 49.4%; in the assay with HS 578T breast it was 51.7%. Further, the growth in the assay with NCI/ADR-RES ovarian was 26%.

For the compound `O=C(/C=C/c1cccc([N+](=O)[O-])c1)c1ccc(Nc2nc(N3CCCCC3)nc(N3CCCCC3)n2)cc1`, the growth with SK-MEL-2 melanoma was 105%; in the assay with EKVX NSCLC, 92.3%; with SN12C renal, 96.3%; with UO-31 renal, 75.1%; in the assay on TK-10 renal, 108%; with CAKI-1 renal it was 89.6%. For the same compound, the growth with A498 renal was 80.9%; with CCRF-CEM leukemia, 104%; in the assay on MOLT-4 leukemia, 93.4%; in the assay with SR leukemia, 90.6%; in the assay with RPMI-8226 leukemia it was 7.95% (active); in the assay with OVCAR-8 ovarian, 95.2%. Further, the growth was 110% in the assay on OVCAR-5 ovarian; 97.6% with OVCAR-4 ovarian; 97.4% in the assay on SK-OV-3 ovarian; 88.1% in the assay on IGROV1 ovarian; 91.5% in the assay with OVCAR-3 ovarian; 103% in the assay with HS 578T breast. Besides, in the assay on NCI/ADR-RES ovarian, the growth was 103%.

Regarding `CC1=C(O)C(=O)C(c2c(C)cc(C)c(Br)c2C)=C(O)C1=O`, the growth was 81.6% in the assay on SK-MEL-2 melanoma; 81.8% in the assay with EKVX NSCLC; 55% in the assay on SN12C renal; 83.7% in the assay on UO-31 renal; 73.6% in the assay on TK-10 renal; 50.2% in the assay with CAKI-1 renal. Also, the growth was 64.1% with A498 renal; 43.1% in the assay on CCRF-CEM leukemia; 54.6% with MOLT-4 leukemia; 48.9% with SR leukemia; 36.7% in the assay with RPMI-8226 leukemia; 68.4% with OVCAR-8 ovarian. Besides, the growth in the assay on OVCAR-5 ovarian is 70.1%; with OVCAR-4 ovarian, 45.6%; with SK-OV-3 ovarian it was 88.3%; in the assay on IGROV1 ovarian, 46.3%; in the assay on OVCAR-3 ovarian, 54.2%; in the assay on HS 578T breast, 76.4%. For the same compound, the growth in the assay on NCI/ADR-RES ovarian was 73.4%.

The values above are taken from PubChem BioAssay (NCI).
